Assay outcomes: PubChem BioAssay, several laboratories
The list is not random: actives were taken first. Their share in the collection is about 2.9%.
CRFBP-R2 block: antagonists of CRF-binding protein/CRF-R2 receptor complex; 350,000 tested, 0.59% active; AID 588475; inhibition, % at 11.8 µM; HEK293 CRF-R2/CRF-BP, CRF-induced calcium fluorescence;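 active = inhibition of the ligand-induced calcium signal above about 50% at the single tested concentration, limit read from the data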
MEKK2mut PB1 HTS: signal of MEK5 binding to mutant human MEKK2 PB1 domain. bead flow cytometry, Alexa488-MEK5 binding to MEKK2 mutant. percent response, % at 10 µM. 290,000 tested, 0.35% active. AID 1530; in the data active = percent response above about 24%, passing the limit was not always enough
CRFR2-BP ag: CRF-BP/CRF-R2 complex agonism | HEK293 CRF-R2/CRF-BP, calcium dye fluorescence (FLIPR); percent of saturating CRF peptide response | activation, % at 13.2 µM | 350,000 tested, 0.46% active | AID 588473;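 active = activation of at least 50%, plus an integration ratio under a set limit after plate pattern correction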;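 note: plate controls were neutral control wells without compound for no effect and CRF at EC100 for full effect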
ABCB6 inh 2: inhibitors of human ABC transporter ABCB6 | Q9NP58 | K562-ABCB6 porphyrin accumulation, flow cytometry, 1 h; hits give low values | fluorescence ratio to DMSO, % at 10 µM | 360,000 tested, 0.19% active | AID 602162;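 active = fluorescence ratio to DMSO below 75%, the collection mean minus 3 SD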;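 note: signal is porphyrin accumulated inside mitochondria; 100% equals median channel fluorescence of DMSO control wells; lower ratio means ABCB6 inhibition with less porphyrin fluorescence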
MEKK3 PB1 HTS: MEKK3-MEK5 PB1 interaction, increase or decrease; Q99759; bead-based flow cytometry, Alexa488-MEK5 binding to MEKK3; actives lie on both sides; 0 = blocked by unlabeled MEK5, 100 = vehicle; binding response (% of control), % at 10 µM; 290,000 tested, 1.4% active;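 active = binding response more than 3 SD above or below the average of its plate-row segment, actives on both sides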;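 note: Alexa488 bead fluorescence after subtracting the streptavidin-only scavenger bead signal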
Target sequence (Q99759 whole entry, looked up): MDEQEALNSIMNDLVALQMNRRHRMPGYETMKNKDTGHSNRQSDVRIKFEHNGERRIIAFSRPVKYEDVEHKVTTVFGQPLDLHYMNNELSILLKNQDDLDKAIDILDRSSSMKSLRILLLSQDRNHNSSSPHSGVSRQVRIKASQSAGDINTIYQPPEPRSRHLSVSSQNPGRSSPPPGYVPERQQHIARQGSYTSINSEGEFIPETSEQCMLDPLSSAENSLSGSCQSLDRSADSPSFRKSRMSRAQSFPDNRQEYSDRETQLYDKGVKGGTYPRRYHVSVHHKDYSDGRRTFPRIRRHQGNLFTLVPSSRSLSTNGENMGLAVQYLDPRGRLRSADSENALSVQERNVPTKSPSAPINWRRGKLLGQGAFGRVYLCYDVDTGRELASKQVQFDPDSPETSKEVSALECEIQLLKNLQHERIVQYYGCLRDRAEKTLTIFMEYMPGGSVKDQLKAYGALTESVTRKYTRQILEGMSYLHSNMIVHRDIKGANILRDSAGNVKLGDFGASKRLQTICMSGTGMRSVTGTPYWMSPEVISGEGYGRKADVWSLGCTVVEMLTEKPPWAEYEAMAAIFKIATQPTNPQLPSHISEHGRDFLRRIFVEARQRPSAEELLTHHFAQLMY
MEKK2wt PB1 HTS: raises or lowers MEK5 binding to wildtype human MEKK2 PB1 domain; Q9Y2U5; bead flow cytometry, Alexa488-MEK5 binding to MEKK2 WT; actives lie on both sides; 290,000 tested, 1.1% active; binding response (% of control), % at 10 µM; AID 1531; in the data active = binding response below about 67% or above about 130%
MEKK2wt confirm: raises or lowers MEK5 binding to wildtype human MEKK2, retest; bead flow cytometry, Alexa488-MEK5 binding to MEKK2 WT; actives lie on both sides; AID 1892; shares compounds with MEKK3 PB1 HTS; 5,900 tested, 2.4% active; binding response (% of control), % at 10 µM; in the data active = binding response below about 16% or above about 210%; inactive = in between
MEKK2mut confirm: signal of MEK5 binding to mutant human MEKK2, retest. shares compounds with MEKK3 PB1 HTS. bead flow cytometry, Alexa488-MEK5 binding to MEKK2 mutant. percent response, % at 10 µM. 5,900 tested, 2% active. AID 1893; in the data active = percent response mostly above about 71%, no sharp cut-off; inactive = mostly below about 38%;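 note: higher means compound restores mutant binding toward wildtype level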
MEKK3-MEK5 inh: MEKK3-MEK5 PB1 inhibition, single concentration confirmation. shares compounds with MEKK3 PB1 HTS. bead flow cytometry, Alexa488-MEK5 binding to MEKK3; hits give low values. binding response (% of control), % at 10 µM. 5,900 tested, 1.8% active. AID 1894;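 active = binding response below 72% of control, or above a set upper limit, though filed actives all read lower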;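 note: 100% = DMSO only wells and 0% = binding blocked by excess unlabeled MEK5; lower values mean stronger disruption of MEK5 binding to MEKK3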
Starred values were filed as active, the others as inactive; . = no result shown; ! = repeats disagree; [ ] = dose if it differs, or a comment.

SMILES	CRFBP-R2 block	MEKK2mut PB1 HTS	CRFR2-BP ag	ABCB6 inh 2	MEKK3 PB1 HTS	MEKK2wt PB1 HTS	MEKK2wt confirm	MEKK2mut confirm	MEKK3-MEK5 inh
O=C1C2CCCN2c2ccc(S(=O)(=O)N3CCOCC3)cc2N1Cc1ccccc1F (stereo not given)	-1	5	-2	95	113	109	.	.	.
CCc1nccn1CCC(=O)N1CCCC(N2CCN(c3ccccc3C)CC2)C1 (stereo not given)	5	2	1	98	102	110	.	.	.
c1cc(OCCCN2CCCCC2)ccc1CN1CCCCC1	-2	33*	3	99	113	190*	139	31	106
CCN(CC(=O)Nc1ccccc1-c1ccccc1)Cc1nc2ccccc2c(=O)[nH]1	12	-3	-1	100	64*[inhibitor]	72	98	-3	97
O=C(O)Cc1sc(-c2ccc(Cl)cc2)nc1-c1ccccc1	21	4	-1	100	123*	116	98	7	104
CCc1ccc(Cn2nnc(C(=O)Nc3cccc(C)c3)c2N)cc1	-37	2	20	98	100	100	.	.	.
CCn1ccnc1CN(C)Cc1cn(-c2cccc(C)c2)nc1-c1cccc(F)c1	-11	12	4	96	104	131	.	.	.
Cn1ncc(Cl)c(Oc2ccccc2)c1=O	25	3	0	96	103	103	.	.	.
N#Cc1ccccc1OCC(=O)Nc1nnc(C2CC2)s1	2	.	-1	98	.	.	.	.	.
O=C(Cc1cccc(NC(=O)C2CCN(C(=O)c3ccccc3)CC2)c1)Nc1cccc(C(=O)N2CCCC2)c1	8	.	-3	95	.	.	.	.	.
CCN(CC)CCN1c2ccccc2Sc2ccc3ccccc3c21	-3	18	-1	92	90	136*	120	9	104
COc1cccc(NC(=O)CN(C)C(C)C(=O)NC(C)c2ccc(Cl)cc2Cl)c1 (stereo not given)	-12	.	0	97	.	.	.	.	.
N#Cc1cccc(Oc2ccc(-c3cnc4ccccc4n3)cc2)c1C#N	-14	-1	-2	88	130*	100	98	-5	100
Cn1c(C(=O)N[C@@H](C(=O)O)c2ccccc2)cc2cc(F)ccc21	2	4	1	88	100	102	.	.	.
COc1cccc2cc(C(=O)NCc3ccc(C)cc3)c(=O)oc12	-7	4	-4	94	99	103	.	.	.
Cc1ccc(S(=O)(=O)NC(=O)N(C)C2CCCCC2)cc1	-12	28	2	110	130*	130	84	-4	100
COc1ccc(-c2csc(N(CCCN(C)C)C(=O)c3ccccc3C)n2)cc1	-15	16	4	99	107	143*	149	23	107
O=C(c1ncn(Cc2ccccc2)c1C(=O)N1CCc2ccccc2C1)N1CCc2ccccc2C1	-21	.	12	99	.	.	.	.	.
C(#Cc1ccccc1)C[N+]1(CC#Cc2cccc3ccccc23)CCOCC1	10	1	1	98	103	154*	145	24	104
Cc1cccc(N(C(=O)c2snc(C(N)=O)c2N)C(C(=O)NCC2CCCO2)c2cccs2)c1 (stereo not given)	-17	-3	-1	88	98	94	.	.	.
O=C(Nc1ccnn1C1CCN(Cc2ccc(OC(F)F)cc2)CC1)C1CCCC1	-19	12	13	102	104	135*	136	14	101
C[C@H](CO)N1C[C@H](C)[C@@H](CN(C)S(=O)(=O)c2cccs2)Oc2ccc(NS(=O)(=O)c3ccccc3)cc2CC1=O	5	.	-1	99	.	.	.	.	.
CCOC(=O)N1CCC(NC(=O)c2cc(C(=O)Nc3cccc(C(F)(F)F)c3)ccc2CO)CC1	0	1	-1	104	131*	117	103	-1	103
COCCNC(=O)c1n[nH]c2ccccc12	-9	-3	3	98	70*[inhibitor]	85	105	-2	104
CC(=O)c1ccc(OCC(O)CN2CCOCC2)cc1 (stereo not given)	11	7	-1	90	108	109	.	.	.
SMILES	CRFBP-R2 block	MEKK2mut PB1 HTS	CRFR2-BP ag	ABCB6 inh 2	MEKK3 PB1 HTS	MEKK2wt PB1 HTS	MEKK2wt confirm	MEKK2mut confirm	MEKK3-MEK5 inh
O=C(CSc1n[nH]c(=O)n1-c1cccnc1)Nc1ccccc1Cl	-11	8	-2	95	104	114	.	.	.
Cc1ccc(NC(=O)CCCN2C(=O)NC(C)(C)C2=O)cc1	-3	.	0	102	.	.	.	.	.
O=C(Nc1cc(-c2ccccc2)[nH]n1)c1ccccc1F	-17	-48	2	97	35*[inhibitor]	38*[inhibitor]	104	5	102
N#C/C(=C\c1ccc(N2CCOCC2)cc1)c1ccccc1	-47	0	2	96	137*	100	102	2	101
CC(=O)c1ccc(-c2cccc(-c3cc(=O)oc4ccc(C(C)(C)C)cc34)c2)cc1	-9	.	5	101	.	.	.	.	.
Cc1c(C(N)=O)sc(N)c1C(=O)OC(C)C	15	8	-3	94	122*	118	103	0	106
NNc1nc2cc3c(cc2s1)OCCO3	-10	4	-1	104	101	103	.	.	.
Cc1nn(Cc2ccccc2)c(=O)n1N(C)c1ncc(C(F)(F)F)cc1Cl	-3	5	-2	92	104	109	.	.	.
Cc1ccc2oc(=O)c(/C=C(\O)CC(C)C)nc2c1	-37	-3	1	91	92	95	.	.	.
CCc1ccc(OCC(=O)N/N=C/c2cc([N+](=O)[O-])ccc2N2CCCCCC2)cc1	-19	0	1	94	136*	104	106	9	103
Fc1ccccc1/C=C/c1ccc2ccccc2n1	-22	5	0	86	130*	108	101	-4	99
Cc1[nH]c2ccccc2c1/C=C(\C#N)C(=O)NCc1ccccc1	-12	134*	0	117	108	15*	106	4	101
CCS(=O)(=O)N1CCC(NC(=O)C(Cc2cc(OC)ccc2OC)NC(C)=O)CC1 (stereo not given)	-6	4	0	98	99	97	.	.	.
